Source: PubChem BioAssay AID2451 (National Center for Advancing Translational Sciences (NCATS), 2010)
The campaign covered roughly 290,000 compounds. About 2,100 (0.72%) were called active. Roughly 4% stayed inconclusive and do not appear here. This excerpt belongs to a sample that is enriched for actives. A number with no mark means an inactive call. Calls come from the whole dose curve; as a rule, active = well fitted inhibition curve with a large enough effect; inconclusive = small, poorly fitted or top-dose-only effect, or effect the other way; inactive = flat fitted curve, though single readings scatter.

The molecules below were run against Fructose-bisphosphate aldolase (Giardia intestinalis (strain ATCC 50803 / WB clone C6)) (UniProt A8B2U2) (assay: qHTS Assay for Inhibitors of Fructose-1,6-bisphosphate Aldolase from Giardia Lamblia). Conditions: purified Giardia FBPA; series mostly up to 59.6 µM; activity, negative = inhibition: at the top concentration.
Excerpt: Assay Provider: Osnat Herzberg, University of Maryland
The objective of this project is to obtain compounds that inhibit Giardia lamblia growth. G. lamblia is a human pathogen which afflicts impoverished nations; it is the most common cause of outbreaks of diarrhea in the United States. During the course of our study of potential drug targets in Giardia, we have identified the Class II (Zn2+ functions in electrophilic catalysis) fructose-1,6-bisphosphate aldolase (FBPA) as an excellent candidate for drug targeting. FBPA is a key glycolytic pathway enzyme, essential for G. lamblia survival. The human FBPA belongs to the Class I aldolases, which have a different substrate binding site structure and a radically different catalytic mechanism (employing a lysine-Schiff base intermediate). Therefore, affinity-based or mechanism-based inhibitors of the Giardia FBPA are expected not to interfere with the catalytic function of the human FBPA.
A glyceraldehyde-3-phosphate dehydrogenase/triose phosphate isomerase/NAD/arsenate coupled assay was adapted to the 1536-well HTP format for use in the primary screen. This was done by coupling it to a diaphorase/resazurin/resorufin reaction that can be monitored by fluorescence (excitation, 544 nm; emission, 590 nm). Compounds identified in this screen will be further evaluated by coupling the glycerol-3-phosphate/triose phosphate isomerase/NADH assay to a phenazine methosulfate/tetranitroblue tetrazolium color reaction. False positives due to the dehydrogenases and diaphorase inhibition will be eliminated, and selectivity assay will triage inhibitors of mammalian triose phosphate isomerase and the Class I FBPA. G. lamblia FBPA inhibitors identified by the in vitro analyses will be examined for growth inhibition of Giardia trophozoites, and for cytotoxicity in human cells.
Step,Parameter,Value,Description
1,Enzyme reagent,2 uL,40 nM FBPA
2,Compound,23 nL,3.68 nM-57.5 uM final concentration
3,Time,10 min,RT Incubation
4,Substrate/detection Reagent,2 uL,Substrate + enzyme coupling system + AmpLite Red kit
5,Time,20 min,RT Incubation
6,Detector,525 nm/598 nm (Fluorescence),ViewLux Fluorescence Read (Read 1)
1,Medium-binding black solid-bottom Kalypsys plates. FRD or Kalypsys dispenser, 2 uL of FBPA enzyme. Bottle kept at 4C.
2,Compound Library (10 mM ,1:5 dilution). Pin-transferred for a [final] range of 3.68 nM-57.5 uM.
4,FRD or Kalypsys dispenser, 2 uL of reaction mixture. Bottle kept at 4C and covered in foil to protect from light.
6,ViewLux Protocol 1194; Excitation filter wheel A (525/20 Pol; BODIPY TMR FP), Emission filter wheel B (598/25 S; BODIPY TMR FP S).
Keywords: Fructose-bisphosphate aldolase, FBPA , Giardia lamblia , Giardia, HTS, Inhibitors
% is set by controls: 0 for no effect and ±100 for the full control effect; potency is the fitted concentration of half-maximal effect.
Note: nearly all actives have a fitted effect of over 55% in size.

Sequence of Fructose-bisphosphate aldolase (Giardia intestinalis (strain ATCC 50803 / WB clone C6)) (A8B2U2 whole entry, looked up): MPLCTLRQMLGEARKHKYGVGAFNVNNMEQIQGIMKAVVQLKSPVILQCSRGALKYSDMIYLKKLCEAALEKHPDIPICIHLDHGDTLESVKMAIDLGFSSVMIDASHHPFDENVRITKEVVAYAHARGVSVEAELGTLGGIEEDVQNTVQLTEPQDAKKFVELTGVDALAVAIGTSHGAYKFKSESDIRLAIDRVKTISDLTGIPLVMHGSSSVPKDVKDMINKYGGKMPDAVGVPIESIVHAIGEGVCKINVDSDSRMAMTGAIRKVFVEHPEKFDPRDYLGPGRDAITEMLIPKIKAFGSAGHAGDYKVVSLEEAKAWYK

SMILES | activity, negative = inhibition | Potency
COc1ccc(-c2csc(Nc3ccc(O)cc3)n2)cc1 | -23% | 
CCn1c(SCC(=O)N/N=C/c2ccccc2OCC(=O)O)nnc1-c1ccc(C(C)(C)C)cc1 | -14% | 
COc1ccc(OC)c(Nc2nc(-c3ccc(O)c(O)c3)cs2)c1 |  | 8.89 µM (active)
Cc1[nH]c(C)c(S(=O)(=O)N2CCC(C)CC2)c1C(=O)N1CCCC1 | 0.103% | 
COc1ccc(-c2cn[nH]c2-c2ccc(OC)cc2)cc1 | -0.709% | 
Cc1nc2cc(C(F)(F)F)ccc2n1CCNc1nc(-c2cc(Cl)c(N)c(Cl)c2)cs1 | -7.4% | 
CCOc1ccc(N(C)Cc2cc(=O)oc3ccc(OC)cc23)cc1 | 6.29% | 
CCCOc1ccc(-c2c(C(=O)N/N=C/c3ccco3)nnn2-c2nonc2N)cc1 | 7.42% | 
Cc1cc(C)nc(N/N=C/c2c(C)oc3ccccc23)n1 | -26.2% | 
Cc1ccccc1N1CCN(CCCN2C(=O)C3CCCCN3C2=O)CC1 (stereo not given) | -15.4% | 
CCCCN1C(=O)C(C)=C(C)C1OCCc1ccc(OC)c(OC)c1 (stereo not given) | 4.28% | 
Cc1ccc(C(=O)NCC(=O)OCc2nnc(-c3ccccc3)o2)cc1 | 5.28% | 
CCc1ccc(S(=O)(=O)N/N=C\c2ccc([N+](=O)[O-])o2)cc1 | -19.2% | 
Cc1cnc(NC(=O)c2ccccn2)s1 |  | 7.92 µM (active)
O=c1[nH]c(=O)c2nc3ccccc3nc2[nH]1 | 3.35% | 
CCCCC1(C(=O)OCC)NC(c2ccc(O)cc2)C2C(=O)N(c3ccccc3)C(=O)C21 (stereo not given) | 7.01% | 
COc1ccc(C2=NN(C(=O)c3ccccc3C(=O)O)C(c3ccccc3O)C2)cc1 (stereo not given) | 12.5% | 
Cc1cc2[nH]ncc2cc1NC(=S)NC(=O)c1ccccc1 | -10.8% | 
COc1ccc(OCc2cc(C(=O)NCC3(C)COC3)no2)c(Cl)c1 | 3.12% | 
CCNC(=S)N(CCN(CC)CC)Cc1cc2cc3c(cc2[nH]c1=O)OCCO3 | 0.97% | 
COC(=O)c1cccc(N2C(=O)C3C4C=CC(CC4)C3C2=O)c1 (stereo not given) | 5.94% | 
CSc1n[nH]c(=S)n1N |  | 19.9 µM (active)
Cc1ccc(C)c(N2CCN(S(=O)(=O)c3c(C)[nH]c(C)c3C(=O)N3CCCC3)CC2)c1 | 6.26% | 
COc1cccc(C(=O)Nc2nnc(S(=O)(=O)N3CCCCC3)s2)c1 |  | 17.8 µM (active)

SMILES | activity, negative = inhibition | Potency
Cc1ccc(NS(=O)(=O)c2ccc(-c3ccc(=O)[nH]n3)o2)c(C)c1 | 4.34% | 
CS(=O)(=O)N1CCc2cc(C(=O)Nc3ccccc3Br)ccc21 | 10.4% | 
Cc1ccccc1OCC(=O)Nc1nnc(S(=O)(=O)N2CCCC2)s1 | 0.701% | 
CC(=O)c1nc2ccccc2n1Cc1ccccc1 | -5.52% | 
O=[N+]([O-])c1ccc2nc(-c3ccccn3)[nH]c2c1 |  | 7.92 µM (active)
Cc1noc(C)c1CCC(=O)N1CCCC(CO)(Cc2ccccc2)C1 (stereo not given) | -4.45% | 
COCCCNC(=S)NC(=O)c1ccccc1 | 0.0132% | 
CCc1nn(CCCC(=O)NCc2ccc(C)cc2)c(=O)c2cc3occc3n12 | 4.23% | 
C=CCOc1ccccc1/C=N/NC(=O)Cc1ccccc1 | 9.96% | 
COc1ccc(CCNCc2c(-c3ccccc3)n(C)c3ccccc23)cc1 | -29.6% | 
CCOc1cc(C2/C(=C(/O)c3ccc(S(=O)(=O)N4CCCCC4)cc3)C(=O)C(=O)N2CCOC)ccc1O (stereo not given) | 20.3% | 
CC(=O)N(C1=C(Cl)C(=O)c2ccccc2C1=O)c1ccc(C(=O)O)cc1 |  | 2.24 µM (active)
Cn1nccc1/C=N\NC(=O)c1ccc(Cl)cc1 | -7.24% | 
COc1ccc(Cl)cc1C(=O)NNC(=O)c1nc2nc(C)cc(C)n2n1 |  | 17.7 µM (active)
COc1ccc(-c2csc(Nc3ccccn3)n2)cc1 | -13.5% | 
O=C(CNC(=O)COc1ccccc1)NCCc1ccccn1 | 5.88% | 
Cc1ccccc1-n1nc(C)c2c1N=C1C(Cl)=CC(Cl)=CN1C2c1ccc(C(=O)O)cc1 (stereo not given) |  | 12.6 µM (active)
Cc1c(Cl)cccc1NC(=S)NCC(O)c1ccccc1 (stereo not given) | 0.0635% | 
CC(C)c1ccc(N(C(=O)c2ccco2)C(C(=O)NC2CCCC2)c2cccnc2)cc1 (stereo not given) | 7.96% | 
C=CCc1c(C)nc2cc(-c3ccccc3)[nH]n2c1=O | -20.9% | 
CCN(CC)c1ccc([N+](=O)[O-])c2cccnc12 | -27.5% | 
Cc1ccc(NC(=S)NCCc2ccc(Cl)cc2)c(C)c1 | 0.528% | 
CCOC(=O)CSc1nnc(NC(=O)c2cccc(S(=O)(=O)N3CCCCC3)c2)s1 | 8.02% | 
CCS(=O)(=O)C1=NSC2=NC(=O)/C(=C\c3ccc(OS(=O)(=O)c4ccccc4)cc3)C(=N)N21 | -0.451% | 

SMILES | activity, negative = inhibition | Potency
C=C(Br)Cn1c(CCCC)nc2ccccc21 | 8.1% | 
O=C(NCc1ccccn1)c1ccc2nc(-c3ccco3)c(-c3ccco3)nc2c1 |  | 2.81 µM (active)
CCN1CCc2c(C#N)c(NCc3ccccc3)nc(NCCO)c2C1 |  | 5.61 µM (active)
Cc1nc2ccc(NC(=S)N3CCC(C)CC3)cc2nc1C |  | 15.8 µM (active)
O=C1c2ccccc2C(=O)N1CCOc1ccc(F)cc1 | 1.01% | 
CCOC(OCC)c1ccc(/C=C\c2nccc(N)n2)cc1 | -5.31% | 
CN1CCCc2cc(C#N)c(=O)[nH]c21 |  | 9.98 µM (active)
COC(=O)c1c(NC(=O)COc2ccc(Cl)cc2Cl)sc2c1CC(C)(C)NC2(C)C | -0.396% | 
CCOC(=O)c1cnc2[nH]c3ccccc3n2c1=O | 2.05% | 
O=C(Nc1ccc([N+](=O)[O-])cc1)OCCc1ccccn1 | 6.01% | 
CCOc1cc(-c2cc(-c3ccc(NC(C)=O)cc3)nc(N)c2C#N)ccc1O | -3.5% | 
COc1ccc2c3c(c(=O)oc2c1)C1O[C@](CCCCN2C(=O)c4ccccc4C2=O)(Cc2c1ccc1ccccc21)O3 | -2.65% [at 12.9 µM] | 
Cc1ccc(-c2nc3ccccc3[nH]c2=O)cc1 | 3.98% | 
Cc1ccc(/C=N/NC(=O)c2cc3ccccc3cc2O)o1 | -19.7% | 
O=C(c1n[nH]c2c1CCC2)N1CCCC(Nc2cccc(F)c2)C1 (stereo not given) | -1.71% | 
O=[N+]([O-])c1ccc(N(CCO)Cc2ccccc2)c([N+](=O)[O-])c1 | 7.03% | 
COc1ccc(C)cc1N(CC(=O)N1CCCC1)S(=O)(=O)c1ccccc1 | 8.2% | 
COc1ccc(C2=Nn3c(nnc3-c3ccccc3O)SC2)cc1 | 5.11% | 
O=[N+]([O-])c1cccc2ncccc12 | -0.876% | 
Cc1ccc(/C=N/NC(=O)CNC(=O)COc2ccccc2)o1 | -0.787% | 
O=c1o[nH]c(-c2ccccc2)c1N=Nc1c(F)cccc1Cl | -7.28% | 
O=c1nc(N/N=C/c2ccco2)cn[nH]1 |  | 17.7 µM (active)
